Experimental findings from PubChem BioAssay (NCATS) are described below.

The nature of test [1]: AP1 Signaling Pathway (AID 357). Also: % is scaled to controls: 0 for no effect and ±100 for the full control effect. The note with it: ME-180 AP-1-bla reporter, EGF-induced, beta-lactamase ratio, 5 h; at 17.2 µM (top of the series) unless noted. Put shortly: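 A ratiometric CCF4 readout (405 nm excitation; 460 and 530 nm emission) quantified AP-1-driven beta-lactamase in ME-180 cells after 5 h with compound and EC50 EGF; AC50 values were derived for activators and inhibitors.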

Test [2] can be described thus: NFAT Signaling Pathway (AID 444).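 Also: carbachol stimulus at about its EC50 of 1 µM final; % is scaled to controls: 0 for no effect and ±100 for the full control effect.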 Conditions: Jurkat NFAT-bla M1, carbachol, beta-lactamase ratio, 5 h; at 17.2 µM (top of the series) unless noted. In outline: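 Read-out: CCF4 FRET ratio (460 nm/530 nm) after 1 h RT dye loading, used for %activity and AC50 from titration series. Cells: Jurkat NFAT-β-lactamase/M1 line, treated with compound plus 1 uM carbachol for 5 h, 37 °C.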

The nature of test [3]: Stat Signaling Pathway (AID 446).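 Also: ME-180 cervical cancer cells given 40 pM IL-6 alongside compound; SIE-controlled beta-lactamase reporter measured as 460/530 nm FRET emission ratio; % is scaled to controls: 0 for no effect and ±100 for the full control effect.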 Conditions: ME-180 SIE beta-lactamase reporter, IL-6 stimulated, 5 h; at 17.2 µM (top of the series) unless noted. Put shortly:
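Emission at 460 and 530 nm (excitation 405 nm) reports SIE-controlled beta-lactamase in ME-180 cells. Cells received compound with 40 pM IL-6 for 5 hrs at 37 C; data scaled between 300 pM IL-6 and 125 nM JAK-inhibitor controls.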

Test [4] has as its target Glucocorticoid receptor (Homo sapiens) (UniProt P04150). Nature of the test: GR-GFP Redistribution (AID 450;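 active = compounds whose dose series gives a full or clear partial fitted curve of increased nuclear translocation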; also: potency is read from the fitted curve at half-maximal effect).
Test [5] in a line: qHTS Assay for Identification of Small Molecule Agonists for Hypoxia Response Element Signaling Pathway (AID 914; active = well fitted activation curve with a large enough effect in the signal ratio, with a control signal flat, not every such curve was filed as active; the % refers to the signal ratio; also: potency is read from the fitted curve at half-maximal effect; as to activation: % of control where 0% means no effect). Conditions: ME-180 (cervical carcinoma) HRE-bla reporter, beta-lactamase ratio, CoCl2, 17 h; activation: stronger effect = higher value. In outline:
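In Opti-MEM containing 0.5% dialyzed FBS and 10 mM HEPES, ME-180 HRE-bla cells received a compound titration and EC50 CoCl2. They were incubated 17 hours, then CCF4-loaded 2.5 hours at room temperature before ratio reading.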
(In general: In qHTS, concentration-response curves come from the screen itself.)

A number with no mark means an inactive call. Results filed as inconclusive are left out. Calls of active or inactive are those of the source. Unless noted, calls follow the shape of the dose curve; as a rule, active = well fitted curve in either direction with a large enough effect (not every such curve was filed as active); inconclusive = small, poorly fitted or top-dose-only effect, or another doubt; inactive = flat fitted curve, though single readings scatter.

Glucocorticoid receptor (Homo sapiens), sequence (P04150 whole entry, looked up): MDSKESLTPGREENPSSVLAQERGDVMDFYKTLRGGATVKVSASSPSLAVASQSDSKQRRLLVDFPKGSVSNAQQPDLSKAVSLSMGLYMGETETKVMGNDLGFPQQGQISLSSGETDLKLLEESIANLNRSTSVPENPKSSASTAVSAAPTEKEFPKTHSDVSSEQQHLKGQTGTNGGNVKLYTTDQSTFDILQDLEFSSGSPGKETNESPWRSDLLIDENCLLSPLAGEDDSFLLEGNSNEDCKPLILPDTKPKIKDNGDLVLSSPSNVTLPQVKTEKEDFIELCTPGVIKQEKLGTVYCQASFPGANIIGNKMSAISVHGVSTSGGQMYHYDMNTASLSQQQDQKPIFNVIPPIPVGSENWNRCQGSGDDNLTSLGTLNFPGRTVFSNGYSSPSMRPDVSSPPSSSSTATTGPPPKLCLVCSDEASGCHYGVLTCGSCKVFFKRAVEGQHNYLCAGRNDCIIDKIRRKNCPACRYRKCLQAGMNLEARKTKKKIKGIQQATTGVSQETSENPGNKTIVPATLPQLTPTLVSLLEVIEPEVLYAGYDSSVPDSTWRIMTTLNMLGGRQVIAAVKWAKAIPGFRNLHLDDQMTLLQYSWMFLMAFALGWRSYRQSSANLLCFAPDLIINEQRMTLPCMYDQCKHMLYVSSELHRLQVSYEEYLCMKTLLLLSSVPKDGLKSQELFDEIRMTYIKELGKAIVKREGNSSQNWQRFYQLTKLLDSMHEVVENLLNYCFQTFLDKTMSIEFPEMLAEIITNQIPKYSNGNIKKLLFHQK

In the case of `CC(=O)CCn1c(=O)n(CCC(C)=O)c(=O)n(CCC(C)=O)c1=O`, the figures for the activity change, negative = inhibition in test [1] and in test [2] were 5.12% and 6.61%, respectively. Moreover, in test [3], the activity, negative = inhibition is -1.84%. Besides, the Potency in test [4] was over 20.6 µM. Also, the activation in test [5] is 11.1%.

Consider `Cn1ccnc1SCCC#N`, for which the activity change, negative = inhibition was -0.27% in test [1] and -6.48% in test [2]. Moreover, the activity, negative = inhibition in test [3] is 5.85%. Besides, the Potency in test [4] was over 20.6 µM. Also, in test [5], the activation was 14%.

As to `CC(C)COc1ccc(C(=O)NC(CC(C)C)C(=O)O)cc1` (stereo not given), the activity change, negative = inhibition is -2.73% in test [1] and -7.69% in test [2]. Also, the activity, negative = inhibition in test [3] is 3.82%. Further, the Potency in test [4] is over 20.6 µM. Moreover, the activation in test [5] was 11.5%.

For the compound `O=C(NC1(C(F)(F)F)C(=O)Nc2c1c(=O)[nH]c(=O)n2Cc1ccco1)C1CCCCC1` (stereo not given), the activity change, negative = inhibition was -8.35% in test [1] and -10.2% in test [2]. The activity, negative = inhibition in test [3] is -2.02%. Moreover, the Potency in test [4] was over 20.6 µM. Further, the activation in test [5] was -5.1%.

For `O=c1cc(N2CCCCC2)nc2n1CCCS2`, the activity change, negative = inhibition in test [1] was -18.5%; in test [2], -21.5%. Also, the activity, negative = inhibition in test [3] is -10.2%. Further, the Potency in test [4] is over 20.6 µM; in test [5] it was 6.31 µM (active).

Consider `Cc1cc(C(F)(F)F)c(C#N)c(SCC(=O)NC2CC2)n1`, for which the activity change, negative = inhibition was 19.7% in test [1] and -9.19% in test [2]. Also, the activity, negative = inhibition in test [3] was 1.05%. For the same compound, the Potency in test [4] was over 20.6 µM. For the same compound, the activation in test [5] is 16.3%.

With `CN(Cc1ccccc1)Cc1c[nH]c2ccccc12`, the activity change, negative = inhibition is 15.6% in test [1] and -28.7% in test [2]. In addition, the activity, negative = inhibition in test [3] is 7.69%. Also, in test [4], the Potency was over 20.6 µM. Besides, the activation in test [5] was -19.8%.

As to `CCOc1cccc(N2C(=O)CC(N(CCc3ccc(OC)c(OC)c3)C(=O)CC)C2=O)c1` (stereo not given), the activity change, negative = inhibition in test [1] was -28.7%; in test [2], 0.637%. Moreover, the activity, negative = inhibition in test [3] is 3.67%. For the same compound, the Potency in test [4] is over 20.6 µM. The activation in test [5] is 11%.

For `COC(=O)c1[nH]c(C)c(/C(O)=C2\C(=O)C(=O)N(CCN3CCOCC3)C2c2ccccc2OC)c1C` (stereo not given), the activity change, negative = inhibition is 3.47% in test [1] and 17.3% in test [2]. Also, in test [3], the activity, negative = inhibition is -6.01%. Moreover, in test [4], the Potency is over 20.6 µM. In test [5], the activation is 0.0679%.

`CNc1ccccc1-c1nc2ccccc2n(C)c1=O`: the activity change, negative = inhibition in test [1] was 11.2%; in test [2], -2.49%. Also, the activity, negative = inhibition in test [3] is 12%. In addition, the Potency in test [4] was over 20.6 µM. Further, the activation in test [5] was -4.3%.

Take `CN(CCNC(=O)c1ccc(/C=N/O)nc1)Cc1ccccc1`: the activity change, negative = inhibition is 0.297% in test [1] and -21.1% in test [2]. Besides, in test [3], the activity, negative = inhibition was -0.957%. Besides, the Potency in test [4] was over 20.6 µM. In test [5], the activation is 9.65%.

Turning to `C=CCn1c(=N)c(C(=O)OCC)cc2c(=O)n3cccc(C)c3nc21`, the activity change, negative = inhibition in test [1] is 15.5%; in test [2], -23.4%. The activity, negative = inhibition in test [3] is 28.1%. Moreover, the Potency in test [4] was over 20.6 µM; in test [5], 10 µM (active).

Take `Cc1cccc(OCC(=O)NCC(=O)n2nc(C)cc2C)c1`: the activity change, negative = inhibition in test [1] was 2.67%; in test [2] it was 12.1%. In test [3], the activity, negative = inhibition is 4.06%. Besides, in test [4], the Potency is over 20.6 µM. Further, in test [5], the activation is 14.3%.

Take `CC(C)OC(=O)C(CC(=O)O)NCc1ccccc1` (stereo not given): the activity change, negative = inhibition is -7.38% in test [1] and 10.6% in test [2]. In addition, in test [3], the activity, negative = inhibition is 5.04%. In test [4], the Potency is over 20.6 µM. In test [5], the activation is 19.8%.

For `O=c1c2ccccc2ncn1Cc1ccco1`, the activity change, negative = inhibition in test [1] was 14.1%; in test [2], -4.44%. Further, the activity, negative = inhibition in test [3] is 2.8%. For the same compound, in test [4], the Potency is over 20.6 µM. Further, in test [5], the activation is 2.2%.

As for `CSc1nc(C)c2c(c1C#N)CCCC2`, the results for the activity change, negative = inhibition in test [1] and in test [2] were -16.1% and -18.1%, respectively. The activity, negative = inhibition in test [3] was 16.1%. Further, the Potency in test [4] is over 20.6 µM. For the same compound, the activation in test [5] is -4.49%.

Take `CC(C)CNC(=O)c1c(N)n(/N=C/c2cccnc2)c2nc3ccccc3nc12`: the results for the activity change, negative = inhibition in test [1] and in test [2] were 9.25% and 329% [activator] (active), respectively. In test [3], the activity, negative = inhibition is 16.6%. Also, the Potency was over 20.6 µM in test [4] and 10 µM (active) in test [5].

Consider `CCOC(=O)C(C(=O)OCC)N(C#N)c1nc(SC)nc(N(C)C)n1`, for which the values for the activity change, negative = inhibition in test [1] and in test [2] were -8.06% and -23.5%, respectively. For the same compound, the activity, negative = inhibition in test [3] was -8.92%. The Potency in test [4] is over 20.6 µM. The activation in test [5] was -11.1%.

Take `COC(=O)c1ccc(=O)n(Cc2ccc3c(c2)OCO3)c1`: the activity change, negative = inhibition was -0.911% in test [1] and 6.79% in test [2]. The activity, negative = inhibition in test [3] was -1.86%. Moreover, in test [4], the Potency is over 20.6 µM. The activation in test [5] was 26.1%.

Consider `Cc1ccc(C(=O)/C=C/Nc2cccc(O)c2)cc1`, for which the activity change, negative = inhibition in test [1] is 10.4%; in test [2] it was 1.57%. For the same compound, in test [3], the activity, negative = inhibition is -17.8%. The Potency in test [4] is over 20.6 µM; in test [5], 10 µM (active).

For the compound `COC(=O)[C@H]1CCCN1C(=O)Nc1cccc(Oc2c(F)c(F)c(F)c(F)c2F)c1`, the activity change, negative = inhibition in test [1] is -14.6%; in test [2], -9.08%. In addition, in test [3], the activity, negative = inhibition was -7.79%. Besides, in test [4], the Potency was over 20.6 µM. The activation in test [5] was -9.38%.

As for `O=C1C(=O)N(Cc2cccnc2)C(c2ccccn2)/C1=C(/O)c1ccccc1` (stereo not given), the activity change, negative = inhibition is -5.8% in test [1] and -4.6% in test [2]. In addition, in test [3], the activity, negative = inhibition was 4.87%. Also, the Potency in test [4] is over 20.6 µM. Also, in test [5], the activation is 2.14%.

`COc1cccc(Cn2c(Oc3ccccc3)nc3c2c(=O)n(C)c(=O)n3C)c1`: the activity change, negative = inhibition in test [1] is -23.1%; in test [2], -10.8%. The activity, negative = inhibition in test [3] is -11.1%. In addition, in test [4], the Potency is over 20.6 µM. Further, the activation in test [5] was -17.4%.

As for `O=C(O)C(Cc1c[nH]c2ccccc12)NS(=O)(=O)c1cccc2nsnc12` (stereo not given), the values for the activity change, negative = inhibition in test [1] and in test [2] were 4.19% and 3.61%, respectively. For the same compound, the activity, negative = inhibition in test [3] was 6.46%. The Potency in test [4] was over 20.6 µM. Further, in test [5], the activation is -7.91%.

As to `CCCCOc1ccc(CSC(CC(=O)O)C(=O)O)cc1` (stereo not given), the results for the activity change, negative = inhibition in test [1] and in test [2] were 11.3% and 11.2%, respectively. The activity, negative = inhibition in test [3] is 1.48%. The Potency in test [4] was over 20.6 µM. Also, in test [5], the activation is 26.9%.
